Screening results: PubChem, several laboratories
Smad3 inh: Smad3 (human) transcription factor binding inhibition | inhibition, % at 25 µM | P84022 | 88,000 compounds, 0.29% hits | TR-FRET Smad3/Dy647-FoxH1 peptide binding, europium anti-His;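 active = compounds that reduce the energy-transfer binding signal between the protein and its labelled peptide by more than half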
ERb SRC1 inh: blocks coactivator binding to human estrogen receptor beta | Q92731 | inhibition, % at 25.6 µM | TR-FRET ER-beta LBD / SRC1-Cy5 peptide binding; receptor agonist-loaded with 1 µM estradiol | 86,000 compounds, 1.3% hits;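 active = compounds whose percent inhibition of the receptor-coactivator binding signal exceeds about 50% in the single-dose screen, limit read from the data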
Candida biofilm: kills Candida albicans biofilms; 85,000 compounds, 0.14% hits; C. albicans biofilm + clotrimazole, Alamar Blue; inhibition, % at 6 µM;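 active = inhibition above 20%; inactive = inhibition below 20%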;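 note: preformed 24 hr biofilms exposed to compound for 48 hr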
ERa coact pot: ER-alpha (human) coactivator binding potentiation | P03372 | TR-FRET ERalpha-LBD/SRC-Cy5 coactivator binding, 2 h; 100 = basal binding, no effect | coactivator binding (% of control), % at 25.6 µM | 86,000 compounds, 1.3% hits | AID 639; in the data active = activity above about 200%;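 note: binding measured in presence of low estradiol as agonist stimulus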
ERa SRC1 inh: ER-alpha (human) coactivator binding inhibition. P03372. TR-FRET ER-alpha LBD / SRC-1 peptide, estradiol-bound. inhibition, % at 25.6 µM. 86,000 compounds, 1.7% hits. AID 629; in the data active = inhibition above about 50%
HePTP inhibitor: inhibitors of human HePTP phosphatase | AID 521 | recombinant HePTP phosphatase activity, OD absorbance | P35236 | 110,000 compounds, 0.64% hits | inhibition, % at 20 µM; in the data active = inhibition above about 50%
Target sequence (P35236 whole entry, looked up): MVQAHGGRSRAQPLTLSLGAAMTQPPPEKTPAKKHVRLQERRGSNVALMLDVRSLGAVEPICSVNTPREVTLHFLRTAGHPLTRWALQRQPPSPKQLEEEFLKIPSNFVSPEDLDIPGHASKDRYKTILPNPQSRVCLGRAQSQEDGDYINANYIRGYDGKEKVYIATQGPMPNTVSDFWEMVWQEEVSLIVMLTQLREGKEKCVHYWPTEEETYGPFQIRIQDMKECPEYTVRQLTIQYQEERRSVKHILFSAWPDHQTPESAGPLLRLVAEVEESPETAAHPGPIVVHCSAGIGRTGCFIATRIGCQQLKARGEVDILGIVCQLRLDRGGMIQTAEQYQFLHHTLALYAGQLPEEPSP
Numbers stand for hits; i = inactive; nt = no result given; [ ] = dose if it differs, or a comment. A selection: hits, their analogues and other compounds. The true share with any hit is near 2.9%.

SMILES	Smad3 inh	ERb SRC1 inh	Candida biofilm	ERa coact pot	ERa SRC1 inh	HePTP inhibitor
CCN1CCN(Cc2ccc(NC(=O)Nc3ccccc3)cc2)CC1	nt	nt	nt	nt	nt	i
CN(Cc1ccccc1)C(=O)c1ccc(CN2CCc3ccccc3C2)cc1	nt	nt	nt	nt	nt	i
O=C(Nc1cccc(Cl)c1Cl)C1CCN(c2ncccn2)CC1	i	i	i	206	i	i
O=C1NC(=O)C(=Cc2ccc(-c3cccc(Br)c3)o2)C(=O)N1	nt	nt	nt	nt	nt	i
CCOC(=O)COc1cc(Br)c(C2Nc3ccc4ccccc4c3C3=C2C(=O)CC(C)(C)C3)cc1OC (stereo not drawn)	nt	nt	nt	nt	nt	i
O=C1NC(=S)N(c2ccccc2)C(=O)/C1=C/c1ccc(OCc2ccc(Cl)cc2)cc1	nt	nt	nt	nt	nt	i
O=C1OC(c2ccc(-c3ccccc3)cc2)c2ccccc21 (stereo not drawn)	nt	nt	nt	nt	nt	105
OC(COc1ccc(C2C=CCC2)cc1)CN1CCCCC1 (stereo not drawn)	67	63[fluorescence artefact?]	i	263[fluorescence artefact?]	i	i
O=c1[nH]c2ccc(Cl)cc2c(-c2ccccc2)c1N1CCOCC1	i	i	i	357[fluorescence artefact?]	i	i
CSc1ccc(S(=O)(=O)Nc2ccc(F)cc2)cc1	i	i	i	i	67[fluorescence artefact?]	i
CSCCC1NC(=O)NC1=O (stereo not drawn)	i	i	nt	i	62	i
Cc1ccc(C(=O)CN2CCC(NC(=O)C3CCCCC3)CC2)cc1	i	i	i	605[fluorescence artefact?]	i	i
CCn1cc([N+](=O)[O-])c(C(=O)N2N=C(c3ccc4ccccc4c3)CC2c2cc(Br)ccc2O)n1 (stereo not drawn)	i	51[fluorescence artefact?]	i	i	i	nt
CCc1ccc(N2C(=O)/C(=C/c3ccc(O)c(OC)c3)C(=O)NC2=S)cc1	nt	nt	nt	nt	nt	i
COc1cc(-c2nnc3ccc(C(F)(F)F)cn23)ccc1Oc1ccc([N+](=O)[O-])cc1	nt	nt	nt	nt	nt	102
Cc1csc2ncc(C(=O)Nc3ccccc3F)c(=O)n12	i	i	i	i	i	i
O=c1oc(-c2cccc(F)c2)nc2c1cnn2-c1ccccc1	nt	nt	nt	nt	nt	i
COc1ccccc1OCc1ccc(C(=O)O)cc1	nt	nt	nt	nt	nt	i
Cc1ccc(N2CC(C(=O)Nc3ccccc3)CC2=O)cc1 (stereo not drawn)	nt	nt	nt	nt	nt	i
O=C(Nc1cnn(C23CC4CC(CC(C4)C2)C3)c1)c1cnn2c(C(F)(F)F)cc(-c3ccco3)nc12	i	60	i	i	81	i
Oc1ccc(-c2cn3c(n2)SCC3)cc1O	i	94[fluorescence artefact?]	i	i	75[fluorescence artefact?]	i
c1ccc(COc2ccc(OCCCN3CCCCC3)cc2)cc1	i	i	i	i	63[fluorescence artefact?]	nt
O=C(Nc1ccc(S(=O)(=O)N2CCCCCC2)cc1)c1ccccc1[N+](=O)[O-]	nt	nt	nt	nt	nt	i
CC(C)c1ccc(N2C(=O)NC(=O)/C(=C/c3cccc([N+](=O)[O-])c3)C2=O)cc1	nt	nt	nt	nt	nt	i
COC(=O)c1ccc(NC(=O)c2ccccc2C(F)(F)F)cc1	nt	nt	nt	nt	nt	i
SMILES	Smad3 inh	ERb SRC1 inh	Candida biofilm	ERa coact pot	ERa SRC1 inh	HePTP inhibitor
Cc1ccc(S(=O)(=O)Oc2cccc(/C=C3/SC(=S)N(Cc4ccccc4)C3=O)c2)cc1	nt	nt	nt	nt	nt	i
CSc1nc(NCc2ccco2)c2ccccc2n1	i	i	i	i	54	nt
COc1ccc(C(=O)Nc2cc(C)c3c(=O)oc4ccccc4c3n2)cc1	i	i	i	i	53[fluorescence artefact?]	nt
COc1ccc(CN2CCN(C3CCCCC3)CC2)c(OC)c1	nt	nt	nt	nt	nt	i
Cc1cc(OCC(=O)ONC(=O)c2ccc(Cl)cc2)ccc1Br	nt	nt	nt	nt	nt	i
COC(=O)c1cc(NC(=O)c2ccc(Cn3cc(Cl)cn3)o2)cc(C(=O)OC)c1	i	i	i	i	58[fluorescence artefact?]	i
O=C(Nc1ccccc1)c1ccc(CN2CCN(Cc3ccccc3)CC2)cc1	nt	nt	nt	nt	nt	i
C=CCN1C(c2ccccc2)=CS/C1=C(\C#N)c1nnc2n1CCCCC2	51	i	i	i	i	i
CCCCOC(=O)C1=C(C)NC2=C(C(=O)CCC2)C1c1cccc(C(F)(F)F)c1 (stereo not drawn)	nt	nt	nt	nt	nt	i
Cc1ccc(S(=O)(=O)c2ccc(C)cc2)cc1	i	i	i	i	i	nt
O=C(OCC(=O)N1CCN(C(=O)c2ccco2)CC1)c1cc(-c2ccco2)nc2ccccc12	i	89	i	i	92[fluorescence artefact?]	nt
Cc1sc(NC(=O)CSc2nnc(COc3ccccc3)n2C)c(C#N)c1C	i	i	i	i	i	i
CCc1ccc(N(C)S(=O)(=O)c2ccc3[nH]cc(C(=O)NCCN4CCOCC4)c(=O)c3c2)cc1	i	i	46	i	i	nt
COCCNC(=S)Nc1ccc(OC)cc1	nt	nt	nt	nt	nt	i
c1ccc2c(c1)oc1c(NCc3ccc4c(c3)OCO4)ncnc12	i	i	i	378[fluorescence artefact?]	i	i
O=C(/C=C/c1ccco1)Nc1ccccc1[N+](=O)[O-]	nt	nt	nt	nt	nt	84
COc1ccccc1-c1nn2c(-c3ccc(C(C)(C)C)cc3)nnc2s1	i	i	i	241	i	i
O=C(NCCc1ccccc1)c1cc2ncc(Br)cn2n1	i	77[fluorescence artefact?]	i	i	77[fluorescence artefact?]	i
Cc1ccc(C(=O)O)cc1-c1ccc(/C=C2/NC(=O)N(c3ccccc3)C2=O)o1	i	81[fluorescence artefact?]	i	i	80[fluorescence artefact?]	nt
CCC(C)(C)n1nnnc1C(c1cc2cc(C)cc(C)c2[nH]c1=O)N1CCN(Cc2ccc3c(c2)OCO3)CC1 (stereo not drawn)	i	i	i	227[fluorescence artefact?]	i	nt
O=C(N/N=C/c1ccc(Br)c([N+](=O)[O-])c1)c1cccs1	nt	nt	nt	nt	nt	i
CC(=O)c1ccc2c(c1)C1C=CCC1C(c1ccncc1)N2 (stereo not drawn)	i	i	i	i	i	nt
COc1ccc(CNC(=O)CN(c2ccc(C)cc2C)S(=O)(=O)c2ccc(C)cc2)cc1	nt	nt	nt	nt	nt	i
Cc1cc(-c2ccc(Cl)cc2)c(C#N)c(N)n1	i	i	i	285[fluorescence artefact?]	i	nt
Cc1ccc(OCc2nnc(SCC(=O)Nc3sc(C)c(C)c3C#N)n2C)cc1	i	i	i	250	i	i
SMILES	Smad3 inh	ERb SRC1 inh	Candida biofilm	ERa coact pot	ERa SRC1 inh	HePTP inhibitor
O=C(O)c1cc(N2C(=O)C=CC2=O)ccc1Cl	nt	nt	nt	nt	nt	50
CCOC(=O)c1cnn(-c2sc(C(=O)OCC)c(C)c2C(=O)OCC)c1N	i	64[fluorescence artefact?]	i	i	63[fluorescence artefact?]	i
CCn1c(SCC(=O)Nc2ccccc2C)nnc1-c1ccccc1O	i	i	i	i	i	i
CCC1CCCCN1C(=O)c1c[nH]c2ccc(S(=O)(=O)N(C)c3ccc(Cl)cc3)cc2c1=O (stereo not drawn)	i	i	i	i	58[fluorescence artefact?]	nt
Cc1cc(I)c2c(c1)C1C=CCC1C(C(=O)O)N2 (stereo not drawn)	nt	nt	nt	nt	nt	102
COc1ccccc1-c1nnc2sc(-c3cnccn3)nn12	i	65	i	i	52[fluorescence artefact?]	i
COc1ccc(-n2c(SCC(=O)NC3CCCCC3)nc3ccsc3c2=O)cc1	i	i	i	214[fluorescence artefact?]	i	nt
O=C(Cc1ccc(S(=O)(=O)N2CCCC2)s1)N1CCOCC1	i	i	i	i	i	i
CCc1ccccc1NC(=O)c1cc2ncc(Br)cn2n1	i	54	i	i	60[fluorescence artefact?]	nt
O=C(CN1CCCc2ccccc21)NC(=O)NCc1ccco1	i	i	i	i	i	i
CC(C)CC(NC(=O)/C(=C\c1ccc2c(c1)OCO2)NC(=O)c1ccco1)C(=O)O (stereo not drawn)	nt	nt	nt	nt	nt	i
